Each sequence was assayed against T1, ETV3L (Homo sapiens, UniProt Q6ZN32 1-361) (assay: DAPPL (digital affinity profiling via proximity ligation, sequencing); 10 mM Tris-HCl pH 7.5, 50 mM NaCl, 1 mM DTT, 4% glycerol, room temperature, 30 min; GST-TFs on glutathione beads, 16-mer random dsDNA library, 0.1% formaldehyde crosslink after washing; high values mean tight binding). Conditions: protein: recombinant; tags: N-terminal GST; dsDNA, one strand shown.
T1 sequence: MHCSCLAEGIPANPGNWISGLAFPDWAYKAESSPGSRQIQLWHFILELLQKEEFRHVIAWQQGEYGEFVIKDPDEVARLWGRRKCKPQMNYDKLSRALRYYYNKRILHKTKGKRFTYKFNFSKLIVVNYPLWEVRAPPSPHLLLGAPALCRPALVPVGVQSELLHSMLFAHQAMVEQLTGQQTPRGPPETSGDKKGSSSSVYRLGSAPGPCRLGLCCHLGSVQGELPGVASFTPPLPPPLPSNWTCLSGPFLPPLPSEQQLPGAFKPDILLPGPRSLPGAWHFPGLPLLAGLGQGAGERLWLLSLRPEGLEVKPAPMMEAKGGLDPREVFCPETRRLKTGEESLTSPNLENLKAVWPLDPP
Summary of the method: (§1)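 GST fusions of human transcription factors were expressed in yeast and captured with glutathione beads. Once given DNA barcodes and pooled alongside a tag-only sample, they were incubated for 30 min at room temperature with 200 nmole of a random double-stranded 16-mer DNA library in Tris/NaCl/DTT/glycerol buffer, then washed, crosslinked (0.1% formaldehyde), proximity-ligated, PCR-amplified and sequenced on an Illumina NextSeq500. The binding signal of each hexamer is its read frequency for a factor divided by its frequency for the tag-only sample.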

Sequence	binding signal
GCTCTT	1.73 fold enrichment (6-mer frequency, TF over GST control)
CCTCGC	1.53 fold enrichment (6-mer frequency, TF over GST control)
ATGTGT	1.1 fold enrichment (6-mer frequency, TF over GST control)
ACTCAT	1.26 fold enrichment (6-mer frequency, TF over GST control)
TAAACA	1.25 fold enrichment (6-mer frequency, TF over GST control)
GTAATC	1.12 fold enrichment (6-mer frequency, TF over GST control)
CCGATC	1.13 fold enrichment (6-mer frequency, TF over GST control)
TTTGGG	1.46 fold enrichment (6-mer frequency, TF over GST control)
CCGGAA	5.28 fold enrichment (6-mer frequency, TF over GST control)
ACGACA	1.12 fold enrichment (6-mer frequency, TF over GST control)
TAACCA	1.13 fold enrichment (6-mer frequency, TF over GST control)
ACTGCA	1.17 fold enrichment (6-mer frequency, TF over GST control)
ATTGTC	1.14 fold enrichment (6-mer frequency, TF over GST control)
AGGAAA	1.37 fold enrichment (6-mer frequency, TF over GST control)
AGATGC	1.09 fold enrichment (6-mer frequency, TF over GST control)
ATTCAG	1.2 fold enrichment (6-mer frequency, TF over GST control)
TTGCAC	1.38 fold enrichment (6-mer frequency, TF over GST control)
CGGTCT	1.15 fold enrichment (6-mer frequency, TF over GST control)
TCCTTA	1.7 fold enrichment (6-mer frequency, TF over GST control)
CCGCTA	1.27 fold enrichment (6-mer frequency, TF over GST control)
TGCGAC	1.32 fold enrichment (6-mer frequency, TF over GST control)
CCCCGG	1.24 fold enrichment (6-mer frequency, TF over GST control)
CACCCG	1.32 fold enrichment (6-mer frequency, TF over GST control)
TGCACC	1.21 fold enrichment (6-mer frequency, TF over GST control)
TGGGCT	1.45 fold enrichment (6-mer frequency, TF over GST control)
CCAAAT	1.02 fold enrichment (6-mer frequency, TF over GST control)
ATGTCC	1.7 fold enrichment (6-mer frequency, TF over GST control)
TGATCC	1.28 fold enrichment (6-mer frequency, TF over GST control)
TACAAG	1.05 fold enrichment (6-mer frequency, TF over GST control)
TTCACA	1.21 fold enrichment (6-mer frequency, TF over GST control)

These sequences were tested against T2, ETS2 (Homo sapiens, UniProt P15036 1-469) in the same assay as above. Conditions: protein: recombinant; tags: N-terminal GST; dsDNA, one strand shown.
T2 sequence: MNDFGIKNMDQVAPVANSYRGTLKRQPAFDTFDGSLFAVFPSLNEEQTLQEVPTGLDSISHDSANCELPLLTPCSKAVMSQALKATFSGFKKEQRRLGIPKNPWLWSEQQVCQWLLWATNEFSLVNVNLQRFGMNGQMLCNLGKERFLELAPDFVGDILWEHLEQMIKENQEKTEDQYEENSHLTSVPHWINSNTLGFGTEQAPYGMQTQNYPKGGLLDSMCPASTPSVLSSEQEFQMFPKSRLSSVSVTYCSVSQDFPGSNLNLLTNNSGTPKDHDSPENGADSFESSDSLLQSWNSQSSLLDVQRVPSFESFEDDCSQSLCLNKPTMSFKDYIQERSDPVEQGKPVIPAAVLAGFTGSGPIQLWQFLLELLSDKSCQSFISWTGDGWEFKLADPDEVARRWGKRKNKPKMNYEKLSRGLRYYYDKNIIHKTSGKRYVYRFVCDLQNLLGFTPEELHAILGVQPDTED
Summary of the method: as §1

Sequence	binding signal
TTTCAA	1.24 fold enrichment (6-mer frequency, TF over GST control)
AATCAG	1.08 fold enrichment (6-mer frequency, TF over GST control)
TAAAGA	1.08 fold enrichment (6-mer frequency, TF over GST control)
ACATAC	1.21 fold enrichment (6-mer frequency, TF over GST control)
GCCTTT	1.14 fold enrichment (6-mer frequency, TF over GST control)
TTTGTC	1.24 fold enrichment (6-mer frequency, TF over GST control)
CCCACG	1.17 fold enrichment (6-mer frequency, TF over GST control)
CTGACA	1.22 fold enrichment (6-mer frequency, TF over GST control)
ACTGGC	1.11 fold enrichment (6-mer frequency, TF over GST control)
CTCCAT	1.36 fold enrichment (6-mer frequency, TF over GST control)
GCTCTT	1.41 fold enrichment (6-mer frequency, TF over GST control)
CCTCGC	1.41 fold enrichment (6-mer frequency, TF over GST control)
ATGTGT	1.17 fold enrichment (6-mer frequency, TF over GST control)
ACTCAT	1.29 fold enrichment (6-mer frequency, TF over GST control)
TAAACA	1.27 fold enrichment (6-mer frequency, TF over GST control)
GTAATC	1.16 fold enrichment (6-mer frequency, TF over GST control)
CCGATC	1.18 fold enrichment (6-mer frequency, TF over GST control)
TTTGGG	1.3 fold enrichment (6-mer frequency, TF over GST control)
CCGGAA	5.63 fold enrichment (6-mer frequency, TF over GST control)
ACGACA	1.12 fold enrichment (6-mer frequency, TF over GST control)

Source: publication PMC7862700, “An all-to-all approach to the identification of sequence-specific readers for epigenetic DNA modifications on cytosine”
